Experimental data: PubChem BioAssay AID651951 (The Scripps Research Institute Molecular Screening Center, 2012)
In all, about 2,400 compounds went through this assay and about 1,100 (46%) were called active. The set was probably picked from earlier hits. The list is a sample of the results. Unmarked numbers belong to inactive results.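 The calls were made as follows: active = inhibition above the run cutoff, the mean inhibition of all test compounds plus 3 SD (cut at about 49% in these data); inactive = the rest.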

biological target: Trace amine-associated receptor 1 (Homo sapiens) (UniProt Q96RJ0); experiment: TAAR1 desensitization by agonist hits, confirmation, counter-screen for TAAR1 agonist project, cell-based, fluorescence, tachyphylaxis (AID 651951); settings: CHO RD-HGA16 hTAAR1, Fluo-8 calcium, beta-PEA response inhibition; at 3 µM; hits give high values;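 also: beta-PEA stimulus applied at its EC80; loss of beta-PEA calcium signal after compound pretreatment read as receptor desensitization; 0% = DMSO with beta-PEA at EC80 and 100% = DMSO alone without agonist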
Sequence (Q96RJ0 whole entry, looked up): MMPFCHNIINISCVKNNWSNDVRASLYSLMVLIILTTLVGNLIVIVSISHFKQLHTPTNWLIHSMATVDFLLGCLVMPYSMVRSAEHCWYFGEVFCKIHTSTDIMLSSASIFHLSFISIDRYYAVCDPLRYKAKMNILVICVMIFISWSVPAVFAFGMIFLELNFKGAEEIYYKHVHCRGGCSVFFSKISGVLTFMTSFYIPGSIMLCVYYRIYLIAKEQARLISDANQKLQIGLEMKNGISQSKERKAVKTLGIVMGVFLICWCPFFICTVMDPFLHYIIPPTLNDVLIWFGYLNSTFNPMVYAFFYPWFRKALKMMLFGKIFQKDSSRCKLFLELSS

Compound | inhibition
NC(Cc1ccccc1)c1csc(Nc2cc(Oc3ccccc3)ncn2)n1 (centres undefined) | 65.7% (active)
CCCCCC(=O)NC(=S)NNC(=O)c1ccc([N+](=O)[O-])cc1 | 61% (active)
c1ccc2c(c1)OCC(CNc1ncnc3nc[nH]c13)O2 (centres undefined) | 106% (active)
COc1ccc(C(N)c2csc(NC(=O)Nc3cccc(C(F)(F)F)c3)n2)cc1 (centres undefined) | 44.9%
CCCn1c(O)c(CN2CCCC(C)C2)c(C)c(C#N)c1=O (centres undefined) | 55.8% (active)
Cc1cccc(NC(=O)C(C)N2C(=O)C3C4CC(C(Br)C4Br)C3C2=O)c1 (centres undefined) | 52.5% (active)
O=C(O)C1C2C=CC(O2)C1C(=O)NCCc1cccc(Cl)c1 (centres undefined) | 92.1% (active)
O=c1cnnc(Nc2ccccc2)[nH]1 | 60.1% (active)
CC(Oc1ccc(Cl)cc1)C(=O)OCC(=O)Nc1ncc(Cl)cc1Cl (centres undefined) | 7.27%
CCN(CC)c1ccc2oc(=O)c(C)nc2c1 | 25.7%
COc1ccc(CC(N)c2csc(NC(=O)Cc3ccccc3)n2)cc1 (centres undefined) | 23.6%
O=C(Nc1ccc(F)cc1)Nc1nnc([C@H]2C[C@H](O)[C@@H](CO)O2)s1 | 25.5%
Cc1ccc(Sc2cc(N3CCOCC3)nc(-c3ccccc3)n2)cc1 | 7.49%
COc1cccc(-c2cnc(OC(C)(C)C)nc2OC(C)(C)C)c1 | 3.93%
O=C(c1noc2c1CCCC2)N1CCc2ccccc2C1 | 5.47%
COc1ccc(C(=O)CN2C(=O)NC(C)(c3ccc(C)cc3)C2=O)cc1OC (centres undefined) | 10.7%
COc1ccc2c(c1)OC(O)(C(F)(F)C(F)F)CC2=O (centres undefined) | 11.2%
Nc1c(C(=O)c2cccs2)sc2nsc(SCCN3CCCCC3)c12 | 60.8% (active)
Cc1ccc(Cl)cc1N1CCN(C(=O)c2cccc3c(=O)c(C)c(-c4ccccc4)oc23)CC1 | 80.9% (active)
CC(NC(=O)c1cc(-c2ccccc2)on1)c1ccccc1 (centres undefined) | 51.1% (active)
O=C(NCCc1ccccc1)C(=O)NCC1OCCN1S(=O)(=O)c1cccs1 (centres undefined) | 36.3%
CN(C)CCCN(C(=O)c1ccc(S(=O)(=O)N2CCCc3ccccc32)cc1)c1nc2ccc(F)cc2s1 | 53.1% (active)
CCCC1CCC(=NNC(=S)NCCc2ccccc2)CC1 (centres undefined) | 51.7% (active)

Compound | inhibition
N#Cc1ccc(OCCCN2CCC(C(O)(c3ccccc3)c3ccccc3)CC2)c(F)c1 | 23.9%
O=C1CCCN2N=C(SCC(=O)Nc3ccc(Br)cc3)SC2=N1 | 36.4%
COc1ccc(C(=O)NC(=S)NNC(=O)CCc2ccccc2)cc1 | 68.4% (active)
c1ccc(Nc2nc(N3CCOCC3)c3ccccc3n2)cc1 | 93% (active)
O=C(NCCc1ccccc1)/C(=C\c1ccc([N+](=O)[O-])cc1)NC(=O)c1ccccc1 | 7.67%
Cc1cc2nc3c(=O)[nH]c(=O)nc-3n(C[C@H](O)[C@H](O)[C@H](O)CO)c2cc1C | 53.2% (active)
CN(C)c1ccc(/C=C2\NC(=S)N(Cc3ccccc3)C2=O)cc1 | 63.9% (active)
CCC(c1nnnn1Cc1ccco1)N(CCc1ccccc1)Cc1cc2cccc(C)c2[nH]c1=O (centres undefined) | 20.6%
CCc1ccccc1S(=O)(=O)Cc1ccc(C(=O)NCCc2ccccc2)o1 | 77.1% (active)
O=C(CCCN=C1NS(=O)(=O)c2ccccc21)OCC(=O)c1ccc(F)c(F)c1 | 37.4%
Cc1ccccc1NC(=S)NC(=O)Cc1ccc(Cl)cc1 | 81.5% (active)
O=C(CSc1nc(-c2ccco2)cc(C(F)(F)F)n1)NCc1cccs1 | -5.52%
CCCCCc1c(Cc2ccccc2)ncn1CCc1ccccc1OC | 88.8% (active)
COc1ccc(Cl)cc1C(=O)NNC(=S)NC(=O)/C=C/c1ccco1 | 67.7% (active)
O=C(NNC(=S)NC(=O)c1cn(-c2ccccc2)nc1-c1ccccc1)c1ccncc1 | 79.3% (active)
Cc1ccc(S(=O)(=O)N(CC(=O)N2CCc3ccccc3C2)c2cccc(Cl)c2)cc1 | 29.8%
Cn1c(=O)c(=O)n(C)c2cc(S(=O)(=O)NCCc3ccccc3)ccc21 | 73.1% (active)
O=C(COC(=O)Cc1ccccc1F)NCCc1ccccc1 | 86% (active)
Nc1nnn(CC(=O)N/N=C/c2ccccc2)n1 | 17.8%
CCCOc1ccc(-c2c(C(=O)N/N=C/c3ccco3)nnn2-c2nonc2N)cc1 | 13.2%
CCCc1ccc(OCC(=O)NNC(=S)NC(=O)c2ccco2)cc1 | 71.9% (active)
NC(=O)C1=C[C@H](c2csc3ccccc23)C[C@H](OCc2ccc(CO)cc2)O1 | 50.8% (active)
S=C(NCCc1ccccc1)N1CCn2cccc2C1c1ccncc1 (centres undefined) | 83.2% (active)

Compound | inhibition
O=C(Nc1ccncc1)Nc1ccc(F)cc1 | 76.4% (active)
COc1ccc(C(=O)NC(=S)NNC(=O)c2c(-c3ccccc3)noc2C)cc1 | 29.8%
S=C(Nc1ccc(Br)cc1)NC1CCN(Cc2ccccc2)CC1 | 48.3%
Oc1ccc2ccc3cccc[n+]3c2c1 | 19.6%
Fc1ccc(NC(=S)N2CCc3[nH]c4ccccc4c3C2)cc1 | 28.1%
CN(C(=O)CN(CCO)CC(=O)N(C)C(C)(C)Cc1ccccc1)C(C)(C)Cc1ccccc1 | 94.8% (active)
CCc1c(-c2ccccc2OC)ncn1CCc1ccccc1OC | 39.8%
Cc1cc(C)c2cc(C#N)c(N3CCNCC3)nc2c1 | 79.8% (active)
Cc1c(CNCCc2ccccc2)c(C(=O)O)c(C)n1-c1ccccc1 | 53.7% (active)
COc1ccc(C(=O)NNC(=S)NC(=O)c2ccccc2)cc1 | 76.1% (active)
CC(Oc1ccc2ccccc2c1)C(=O)NNC(=S)NC(=O)c1ccco1 (centres undefined) | 70.9% (active)
Nc1cccc2c1C(=O)N(Cc1nnc(-c3ccccc3Br)o1)C2=O | 26.5%
COc1ccc(OC)c(C(c2nnnn2C(C)(C)C)N2CCc3ccccc3C2)c1 (centres undefined) | 17.8%
OC(CNCCc1ccc(Cl)cc1Cl)COc1ccccc1 (centres undefined) | 79.2% (active)
O=C(Nc1cccc(NC(=O)c2ccc(Br)cc2)c1)c1ccccc1 | -9.63%
CN(C)CCCN(C(=O)c1ccc(S(=O)(=O)N2CCCCCC2)cc1)c1nc2ccc(Br)cc2s1 | 41.1%
COc1ccc2cc(-c3[nH]ncc3CNCCn3nc(C)cc3C)ccc2c1 | 13%
Cc1ccn2c(=O)c(C(=O)NCCC3=CCCCC3)c(O)nc2c1 | 65.7% (active)
O=Cc1c(NCCc2cccc(F)c2)c2ccccc2[nH]c1=O | 36.8%
CCCCc1c(-c2ccc(Cl)cc2)ncn1CCc1ccccc1OC | 83.4% (active)
COc1ccc(OC)c(NC(=S)N2CCc3ccccc3C2)c1 | 40.2%
CCCSc1nc2c(c(=O)n(C)c(=O)n2C)n1Cc1ccc(C)cc1 | 37.9%
CCOc1ccc(Br)cc1CSC(=N)N | 67% (active)

Compound | inhibition
COc1ccc(NC(=O)C(=O)NCC(c2ccco2)N2CCc3ccccc3C2)cc1 (centres undefined) | -6.26%
Cc1cc(=O)oc2c(C)c(OCC(=O)NCCN3CCOCC3)ccc12 | 2.28%
O=[N+]([O-])c1cc(S(=O)(=O)NCCc2ccccn2)ccc1Cl | 39%
CCCCOc1ccc(CSC(=N)N)cc1[N+](=O)[O-] | 12.3%
CC(=O)Nc1ccccc1Sc1ccc2c3c(cccc13)C(=O)N(c1ccc(C)cc1)C2=O | 5.11%
c1ccc(-c2csc(N3CCc4ccccc4C3)n2)cc1 | 15.3%
Nc1cc(OC(=O)c2ccccc2Br)nn1S(=O)(=O)c1ccccc1 | 11.7%
COC(=O)c1[nH]c2cccc(C)c2c1NC(=O)CN1CCCc2ccccc21 | 35.7%
c1ccc2c(c1)C(=NC1CCCCC1)NC2=NC1CCCCC1 | 42.2%
NC(c1ccccc1)c1csc(NC(=O)Nc2cccc(C(F)(F)F)c2)n1 (centres undefined) | 50.7% (active)
Cc1ccc(O)c(NC(=S)NC(=O)COc2ccc(Br)cc2)c1 | 104% (active)
Nc1nonc1-n1nnc(C(=O)N/N=C/c2ccc(Cl)cc2)c1-c1ccc2c(c1)OCO2 | 37.8%
O=C1C=C(c2ccc(Cl)cc2)C(=O)N1Nc1ccccc1 | 72.8% (active)
CSc1nc(N)c(C#N)c(-c2ccccc2Cl)c1C#N | 24.1%
NC[C@H](Cc1ccccc1)NCCc1cc(C(F)(F)F)cc(C(F)(F)F)c1 | 12.9%
CCCCc1c(-c2ccc(Br)cc2)ncn1CCc1ccccc1OC | 49.3% (active)
Cc1onc(-c2ccccc2)c1C(=O)NNC(=S)NC(=O)c1ccc(F)cc1 | 65.3% (active)
COCCCn1c(Cc2csc(Nc3cccc(Cl)c3)n2)nnc1SCC(=O)OC1CCCCC1 | -2.24%
CCCCC(=O)NNC(=S)NC(=O)C(c1ccccc1)c1ccccc1 | 107% (active)
Cc1ccccc1-c1nc(CS(=O)(=O)CC(=O)N2CCc3ccccc3C2)c(C)o1 | 25.5%
CC(=O)Oc1ccc(Cn2c(C)c(C(=O)NCc3ccc(C#N)cc3)sc2=O)cc1 | 72.9% (active)
S=C(NCCCc1cnc[nH]1)NCCCN(Cc1ccc(Cl)c(Cl)c1)c1ccc(Br)cn1 | 59.7% (active)
C#CCOc1ccc(/C=C2/C(=O)NN(c3ccccc3)C2=O)cc1OC | 39%

Compound | inhibition
CCC(C(=O)Nc1ccc(C(C)C)cc1)c1ccccc1 (centres undefined) | 103% (active)
CCCCCc1c(-c2ccc(OC)c(OC)c2)ncn1CCc1ccccc1OC | 97.1% (active)
COc1cc(OC)cc(C(=O)N[C@H](C(=O)OCC(=O)NC(C)c2ccccc2)C(C)C)c1 (some centres undefined) | 12.6%
CCC(c1nnnn1Cc1ccco1)N(CCc1ccccc1)Cc1cc2ccc(OC)cc2[nH]c1=O (centres undefined) | 13.2%
O=C(Nc1ccccc1)Nc1nnc(COc2ccccc2F)s1 | 72.4% (active)
CCCCCc1c(-c2cccc(Br)c2)ncn1CCc1ccccc1OC | 20.5%
C[C@H](NC(=O)c1ccccc1)C(=O)OCC(=O)c1c[nH]c2ccccc12 | 79.2% (active)
CCCCCCCCCCOC(=O)Cn1c(COc2ccc(C)cc2)[n+](C)c2ccccc21 | 102% (active)
CC(C)(C)CC(=O)Nc1nc(C(N)Cc2ccc(C(F)(F)F)cc2)cs1 (centres undefined) | 58.9% (active)
CCCc1cc(C(=O)Nc2ccc(C(=O)OC)cc2)cs1 | 11%
Cc1ccc(NC(=O)CCN2CCc3ccccc3C2)cc1 | 78% (active)
O=C(Nc1ccc(Cl)cc1)N1CCc2[nH]c3ccccc3c2C1 | 12.4%
CCc1ccc(-c2nn(-c3ccccc3)cc2CSC(=N)N)cc1 | 25.1%
O=C(Cc1ccc(Cl)cc1)NC(=S)Nc1ccccc1O | 106% (active)
c1ccc(C2CNCc3c2ccc2ccccc32)cc1 (centres undefined) | 95.2% (active)
O=C1CCCC(O)=C1C=NCCc1ccccc1 | 32.1%
CCOC(=O)Cc1csc(NC(=O)Nc2ccccc2)n1 | 28.9%
Nc1c(NCCc2ccccc2)c2ccccc2oc1=O | 53.6% (active)
O=C(N[C@H](C(=O)N1CCC[C@H]1C(=O)NCCc1ccccc1Cl)c1ccccc1)c1ccccc1 | 85.5% (active)
O=C(/C=C/[C@H]1O[C@@H](n2cnc3c(NC(=O)c4ccccc4)ncnc32)[C@H](O)[C@@H]1O)NCc1ccccc1 | -5.17%
COc1cccc(N(CC(=O)N2CCc3ccccc3C2)S(C)(=O)=O)c1 | 15.3%
COc1cc(OC)c(-n2cc(-c3ccc(Cl)cc3)[nH]c2=O)cc1Cl | 79.8% (active)
